Test results from article PMC5540273 (PLoS ONE, 2017).

Columns and labels:
Details in all cases: concentration: 1 μM, replicates: in singlicate; n = 1
MLK1 = test system: T1, MLK1
T1 construct: gene MAP3K9

MLK2 = test system: MLK2
MLK3 = test system: MLK3
MRCKA = test system: MRCKA
MRCKB = test system: T2, MRCKB
T2 construct: gene CDC42BPB

MST1R = test system: MST1R
MST1 = test system: T3, MST1
T3 construct: gene STK4

MST2 = test system: T4, MST2
T4 construct: gene STK3

MST3 = test system: T5, MST3
T5 construct: gene STK24

MST4 = test system: MST4
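Note: KINOMEscan kinase panel screen.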

Compound	%Inh (MLK1)	%Inh (MLK2)	%Inh (MLK3)	%Inh (MRCKA)	%Inh (MRCKB)	%Inh (MST1R)	%Inh (MST1)	%Inh (MST2)	%Inh (MST3)	%Inh (MST4)
Fc1cc(Cl)ccc1Nc1ccnc2cc(-c3ccc(CN4CCSCC4)o3)ccc12 [GW560106]	14%	0%	13%	0%	4%	31%	30%	0%	0%	0%
Cn1cc(-c2cnc(N)c3c(-c4ccc5c(c4)CCN5C(=O)Cc4ccccc4)csc23)cn1 [GSK2593074]	14%	25%	14%	10%	10%	12%	97.8%	100%	7%	33%
CCn1c(-c2nonc2N)nc2c(-c3ccccc3)ncc(OCCCN)c21.O=C(O)C(F)(F)F.O=C(O)C(F)(F)F [GSK260205]	0%	0%	0%	99.9%	99.3%	45%	52%	0%	38%	71%
Cc1ccc(Nc2ccnc(Nc3ccc(C)c(F)c3)n2)cc1O.Cl [GW582868]	60%	0%	45%	0%	0%	18%	0%	9%	0%	0%
CC(C)c1nc(-c2ccc(F)c(NS(=O)(=O)c3c(F)cccc3F)c2)c(-c2ccnc(Nc3ccc(N4CCOCC4)nc3)n2)s1 [GSK1804250]	52%	8%	52%	4%	0%	46%	17%	3%	23%	23%
Cc1ccc(O)cc1Nc1ccnc2ccc(C(C)(C)C)cc12 [GW856805]	11%	19%	19%	0%	0%	0%	0%	28%	12%	36%
Cc1ccc(O)cc1Nc1ccnc2cc(-c3ccc(CN4CCCCC4)o3)ccc12 [GW557777]	2%	0%	2%	0%	0%	5%	0%	0%	17%	0%
CCNc1nccc(-c2c(-c3ccc(F)cc3)ncn2C2CCN(C)CC2)n1	0%	7%	0%	0%	0%	0%	0%	38%	21%	0%
COC(=O)Nc1nc2ccc(Oc3ccc(NC(=O)Nc4cc(C(F)(F)F)ccc4F)cc3)cc2[nH]1.Cl [GW654607]	2%	21%	1%	15%	0%	61%	6%	0%	6%	8%
NCCC(NC(=O)c1cc(Br)c(-c2ccnc3[nH]ccc23)s1)c1ccccc1.O=C(O)C(F)(F)F.O=C(O)C(F)(F)F (stereo not drawn) [GSK1307810]	0%	0%	0%	86%	99.1%	29%	0%	4%	11%	23%
CC(=O)Nc1cn2nc(Oc3cccc(NC(=O)c4cccc(C(F)(F)F)c4)c3)ccc2n1	2%	23%	6%	7%	0%	0%	27%	0%	1%	0%
CN(c1ccc(NC(=O)Nc2cccc(Cl)c2)cc1)c1ccnc(N)n1.Cl [GW830707]	0%	7%	0%	0%	17%	22%	0%	11%	0%	16%
Cl.O=C(Nc1ccc(Oc2ccc3[nH]c(NC(=O)c4ccco4)nc3c2)cc1)Nc1cc(C(F)(F)F)ccc1F [GW683134]	28%	28%	49%	15%	0%	41%	17%	0%	8%	0%
CC(C)NCC(Cc1ccccc1)NC(=O)c1cc(Br)c(-c2ccnc3[nH]ccc23)s1.Cl.Cl (stereo not drawn) [GSK1383281]	4%	0%	0%	25%	89%	43%	0%	0%	0%	26%
COc1cccc2c(-c3ccncc3)c(-c3ccc(F)cc3)nn12 [GW468513]	0%	1%	4%	60%	67%	15%	31%	0%	0%	0%
Nc1cccc(-c2ccc3c(N)n[nH]c3c2)c1 [GSK2193613]	10%	100%	19%	0%	0%	26%	6%	17%	21%	0%
O=C(Nc1n[nH]c2cc(-c3cccs3)ccc12)C1CC1 [SB-731284]	0%	27%	0%	0%	0%	0%	10%	0%	7%	39%

Compound	%Inh (MLK1)	%Inh (MLK2)	%Inh (MLK3)	%Inh (MRCKA)	%Inh (MRCKB)	%Inh (MST1R)	%Inh (MST1)	%Inh (MST2)	%Inh (MST3)	%Inh (MST4)
COc1ccc(C2=C(Nc3cccc(O)c3)C(=O)NC2=O)cc1 [SB-390766]	0%	0%	0%	0%	2%	100%	7%	100%	0%	0%
COc1cc(Nc2ccnc3cc(-c4ccncc4)ccc23)cc(OC)c1OC.Cl [GW494610]	2%	27%	21%	0%	4%	41%	9%	0%	0%	0%
O=C(Nc1c(F)cccc1F)c1cc(C(=O)c2ccccc2F)c[nH]1 [GSK1326180]	3%	21%	0%	0%	0%	0%	2%	0%	0%	0%
CNc1nccc(-c2ccc3c(N)n[nH]c3c2)n1 [GSK2206003]	4%	0%	10%	0%	0%	10%	30%	0%	13%	0%
O=C(Nc1n[nH]c2nc(-c3ccccc3)ccc12)C1CC1 [SB-708999]	0%	11%	5%	8%	0%	0%	3%	0%	3%	41%
COc1cccc(CC(=O)N2CCc3cc(-c4cn(C)c5ncnc(N)c45)ccc32)c1 [GSK2608899]	32%	41%	20%	2%	0%	45%	98.8%	100%	31%	27%
Cc1nn2c(=O)cc(N3CCO[C@H](C)C3)nc2n1Cc1cccc(Cl)c1Cl [GSK2373693]	0%	5%	9%	0%	60%	0%	20%	0%	0%	0%
Cn1cc(-c2ccc3c(c2)CCN3C(=O)Cc2cc(F)cc(C(F)(F)F)c2)c2c(N)ncnc21 [GSK2635225]	78%	42%	72%	5%	0%	19%	39%	10%	0%	0%
COc1cccc(-c2nc(-c3ccccc3)[nH]c2-c2ccncc2)c1 [SB-610250]	0%	0%	0%	41%	0%	23%	8%	0%	0%	0%
Cc1cc(-c2ccnc(Nc3cccc(C#N)c3)n2)cc(C)c1O [GSK1440913]	66%	0%	36%	5%	0%	0%	0%	9%	6%	9%
Nc1ncc(-c2ccc3nccc(-c4ccncc4)c3c2)cc1S(=O)(=O)N1CCCCC1 [GSK1693850]	0%	0%	7%	12%	0%	35%	8%	25%	29%	0%
Cc1cccc(Nc2nc(NCCN)ncc2C(N)=O)c1 [GSK1292139]	85%	0%	61%	2%	0%	14%	35%	38%	23%	23%
COC(=O)Nc1nc2ccc(Oc3ccc(CC(=O)Nc4cc(C(F)(F)F)ccc4F)cc3)cc2[nH]1 [GW680903]	0%	0%	0%	39%	0%	34%	0%	0%	4%	0%
CCNC(=O)/C=C/c1n[nH]c2cc(Sc3ccccc3C(=O)NC)ccc12	7%	7%	0%	0%	48%	8%	0%	0%	30%	0%
CSc1ccc(NC2=C(c3ccc(Cl)cc3)C(=O)NC2=O)cc1 [SB-317658]	0%	4%	0%	0%	0%	33%	29%	45%	0%	6%
CN(c1ccc2c(c1)nc(NCc1ccccc1)n2C)c1ccnc(Nc2ccc(CS(C)(=O)=O)cc2)n1.Cl [GW811603]	12%	17%	2%	11%	0%	23%	24%	2%	0%	0%
